PMC4336329 (PLoS ONE, 2015)
The whole screen tested about 310,000 compounds, of which about 14,000 (4.5%) showed an effect of 50% or more. Effects have a minus sign here. What follows is part of a selection rich in strong results, with near analogues and random picks from the rest.

target: human ether-à-go-go-related gene (hERG) potassium channel (human, UniProt Q12809); assay: primary screen, population patch clamp on CHO cells stably expressing hERG; higher = less effect of the substance
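Further: peak tail current of the secondary pulse compared with the same well before compound.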

Sequence of human ether-à-go-go-related gene (hERG) potassium channel (Q12809 whole entry, looked up): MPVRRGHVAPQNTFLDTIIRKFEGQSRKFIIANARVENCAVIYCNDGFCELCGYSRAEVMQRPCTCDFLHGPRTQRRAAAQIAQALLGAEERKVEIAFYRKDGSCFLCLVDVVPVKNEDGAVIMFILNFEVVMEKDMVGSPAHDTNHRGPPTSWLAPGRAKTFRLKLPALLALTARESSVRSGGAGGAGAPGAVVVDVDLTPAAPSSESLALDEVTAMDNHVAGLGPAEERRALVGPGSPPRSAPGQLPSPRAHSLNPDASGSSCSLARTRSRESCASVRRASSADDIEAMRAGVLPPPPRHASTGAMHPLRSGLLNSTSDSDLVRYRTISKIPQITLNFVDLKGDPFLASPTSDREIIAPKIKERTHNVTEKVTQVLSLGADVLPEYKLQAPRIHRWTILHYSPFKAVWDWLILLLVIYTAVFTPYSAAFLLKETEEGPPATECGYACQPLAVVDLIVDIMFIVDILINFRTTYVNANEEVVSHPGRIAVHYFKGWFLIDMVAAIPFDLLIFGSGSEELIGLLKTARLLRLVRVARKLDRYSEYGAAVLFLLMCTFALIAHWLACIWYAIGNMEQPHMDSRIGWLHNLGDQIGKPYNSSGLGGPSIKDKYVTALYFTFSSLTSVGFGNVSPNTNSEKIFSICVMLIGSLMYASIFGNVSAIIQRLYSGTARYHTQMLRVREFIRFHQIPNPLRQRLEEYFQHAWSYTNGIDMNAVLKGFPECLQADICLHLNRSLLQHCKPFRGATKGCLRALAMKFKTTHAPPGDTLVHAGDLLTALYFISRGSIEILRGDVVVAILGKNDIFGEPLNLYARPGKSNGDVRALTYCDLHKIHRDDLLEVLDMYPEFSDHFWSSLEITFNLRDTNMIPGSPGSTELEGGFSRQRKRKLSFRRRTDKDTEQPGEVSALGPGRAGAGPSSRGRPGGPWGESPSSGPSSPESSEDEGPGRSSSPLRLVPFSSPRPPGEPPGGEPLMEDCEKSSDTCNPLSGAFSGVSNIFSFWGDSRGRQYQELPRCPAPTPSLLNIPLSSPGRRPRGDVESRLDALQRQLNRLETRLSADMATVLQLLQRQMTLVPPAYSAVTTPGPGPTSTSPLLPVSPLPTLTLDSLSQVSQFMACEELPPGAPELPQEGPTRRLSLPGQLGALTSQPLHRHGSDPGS

Row | SMILES | hERG current change (%, negative = inhibition) at 10uM [%]
1 | CCn1c(COc2ccccc2C)nnc1SCC(=O)O | 16.3
2 | CCN(CC(=O)NCc1cccs1)C(=O)c1ccc(S(=O)(=O)Nc2ccccc2)cc1 | -15.6
3 | COc1ccc(C(=O)C2CCCN(Cc3ccc4nonc4c3)C2)c(OC)c1 (stereo not shown) | -66.7
4 | COc1ccc(CCNC(=O)COc2ncnc3ccccc23)cc1OC | 16.3
5 | Cc1ccccc1OCC(=O)N(Cc1nc(-c2ccccc2)no1)C(C)C | -15
6 | O=c1nc(-c2ccccc2)n(-c2ccccc2)[nH]1 | 1.69
7 | C#CCn1cnc2c(cnn2-c2ccc(C)c(C)c2)c1=O | 3.21
8 | CCOC(=O)C1(Cc2ccccc2)CCN(Cc2cccn2-c2nccs2)CC1 | -82
9 | COCC(=O)Nc1nnc(Cc2ccc(OC)c(OC)c2)s1 | -7.97
10 | O=C(NC1CCCCC1)C(c1ccccc1)N1CCOCC1 (stereo not shown) | 9.63
11 | Cc1ccc[n+](CC(=O)Nc2cccc(Cl)c2)c1.[Cl-] | 18.4
12 | CCC(C)(C)NC(=O)CN(Cc1cccs1)C(=O)CCC(=O)Nc1nccs1 | -36.6
13 | C[N+](C)(C)CCN1C(=O)CSC1=O.[I-] | 10.3
14 | CC(=O)c1ccc(Oc2cc(C)nc(-n3nc(C)cc3C)n2)cc1 | -59.9
15 | N/C(=N\OC(=O)/C=C/c1ccccc1)c1ccc(Br)cc1 | 4.83
16 | Cn1cccc1/C=C1\SC(=O)N(c2ccc(O)cc2)C1=O | 0.777
17 | C=CCSc1nnc(C)c(/C=C/Nc2ccc(Cl)cc2)n1 | -9.44
18 | Cc1ccc(-n2c(SCC(=O)NCc3ccco3)nc3c(sc4ccccc43)c2=O)cc1 | 14.8
19 | CCNc1ccc(C2(O)C(=O)c3ccccc3C2=O)cc1 | 12.6
20 | O=C1N(Cc2cccc(Cl)c2)C[C@@H]2C[C@@H](c3cccn3-c3ccccn3)N3CCC[C@@]123 | -73.5
21 | O=C(CN1CCN(c2ccccc2)CC1)c1ccc2cc[nH]c2c1 | 11.4
22 | Cc1nc2ccccc2n1CCOc1ccc([N+](=O)[O-])cc1 | -73.8
23 | CCOc1ccccc1NC(=O)Nc1cc(S(=O)(=O)N(C)C)ccc1C | 15

Row | SMILES | hERG current change (%, negative = inhibition) at 10uM [%]
24 | Cc1ccc(C2NC(=O)c3c(sc4c3CCN(C)C4)N2)s1 (stereo not shown) | -36.8
25 | COc1ccc(-n2nnnc2SCC(=O)Nc2cc(OC)c([N+](=O)[O-])cc2C)cc1 | 42.4
26 | CCOc1c(Cl)cc(CNC(C)(C)CC(C)(C)C)cc1OC.Cl | -13.2
27 | Cn1c(SCC(=O)c2ccccc2)nnc1C1COc2ccccc2O1 (stereo not shown) | -11.9
28 | Cn1cc(C(=O)OCC(=O)NC2CCCC2)c2ccccc21 | 7.9
29 | COc1cccc(CC2(CO)CCCN(Cc3cc4ccccc4[nH]3)C2)c1 (stereo not shown) | -37.5
30 | Cc1cc(NC(=S)N(CCN2CCCCC2)Cc2ccco2)ccc1Cl | -55.3
31 | CO/N=C/c1ccc(Oc2ccc(C)cc2)c([N+](=O)[O-])c1 | 12.1
32 | Cc1ccc2cc3cc(C(=O)NCc4ccco4)oc3nc2c1 | -1.21
33 | O=C(Nc1cccnc1)Nc1ccc(F)c(Cl)c1 | -36.8
34 | CC(=O)N1CCN(c2ccc([N+](=O)[O-])cc2C#N)CC1 | -88
35 | CC(C)(C)C(=O)Nc1cc2c3c(c1)CC(=O)N3CCC2 | 18.3
36 | CCOc1ncccc1C(=O)N1CCN(C(c2ccccc2)c2ccccc2)CC1 | 5.75
37 | CN(Cc1ccccc1)C(=O)COC(=O)C1CCN(S(=O)(=O)c2cccs2)CC1 | -53.4
38 | Cc1ccc2nc(SCC(=O)N3CCN(C(=O)c4ccco4)CC3)[nH]c2c1 | -35.3
39 | CCCCCn1c(N)c(-c2nc3ccccc3s2)c2c([N+](=O)[O-])nn(CC)c(=O)c21 | 5.78
40 | CC(C)C[C@H]1CN=C(Nc2ccccc2)N1CC(C)C | -3.04
41 | CC(OC(=O)c1cccs1)C(=O)NCc1ccc2c(c1)OCO2 (stereo not shown) | 15.4
42 | COc1cc(C(=O)OC(C)CN2CCCCC2)cc(OC)c1OC.Cl (stereo not shown) | -4.43
43 | O=C1CCC(C(=O)N2CCC(O)CC2)CN1CCc1ccc(Cl)cc1 (stereo not shown) | 1.38
44 | Cc1ccc(S(=O)(=O)N(C(=O)c2ccncc2)c2ccc(OC(=O)c3ccncc3)cc2)c(C)c1 | -0.914
45 | CC1(C)Cc2ccccc2-c2nnc(SCC(=O)N3CCN(c4ccccc4)CC3)n21 | -73.7
46 | COc1ccc(C2C3=C(CC(C)(C)CC3=O)N(CC(=O)O)C3=C2C(=O)CC(C)(C)C3)cc1OC | 2.83

Row | SMILES | hERG current change (%, negative = inhibition) at 10uM [%]
47 | O=c1ccc(-c2ccc(S(=O)(=O)Nc3cccc(Br)c3)o2)n[nH]1 | 14.8
48 | Cc1cc(C(=O)Nc2ccc(Nc3ccccc3)cc2)ccc1[N+](=O)[O-] | 17.3
49 | NC(=O)Cn1c(=O)n(Cc2ccco2)c(=O)c2c3c(sc21)CCCCC3 | 5.2
50 | O=C(c1ccc(NC2=NC3CS(=O)(=O)CC3S2)cc1)N1CCN(c2ccc([N+](=O)[O-])cc2)CC1 (stereo not shown) | -4.75
51 | O=C1CC2(CCN(C(=O)c3ccc(Cl)cc3)CC2)Oc2ccccc21 | -87.8
52 | C[C@H](NS(=O)(=O)c1ccc2c(c1)OCCCO2)C(=O)N1CCN(Cc2ccc(C#N)cc2)CC1 | -61.1
53 | CC(C)CCc1noc(CN2CCC(C(=O)N3CCOCC3)CC2)n1 | -6.13
54 | O=C(Cn1cc(SCc2cccc(Cl)c2)c2ccccc21)N1CCOCC1 | -33.1
55 | O=S(=O)(Nc1ccc2c(c1)OCCO2)c1cccc2nsnc12 | -11.2
56 | CCc1ccc(CN(C)C(=O)CCc2nc3ccccc3n(-c3ccc(OC)cc3)c2=O)cc1 | -0.36
57 | CCn1c(SCc2ccccc2)nc2ccccc2c1=O | 2.76
58 | Cc1ccc(S(=O)(=O)NNC(=O)c2cnn(-c3ccccc3)c2-n2cccc2)cc1 | -15
59 | CCOC(=O)C1=C(C)N(C)C(=S)N(C)C1c1ccc(OC)cc1 (stereo not shown) | -10.5
60 | CCc1ccc(NC(=O)Nc2cc(C(=O)O)ccc2N2CC3CC(C2)c2cccc(=O)n2C3)cc1 (stereo not shown) | 20.4
61 | O=C(C1CCCN(c2ncnc3c2nc2n3CCCCC2)C1)N1CCN(c2ccccc2F)CC1 (stereo not shown) | -72
62 | O=C(CCCc1ccccc1)Nc1ccnn1C1CCN(Cc2ccc(Cl)cc2)CC1 | -74.8
63 | COc1ccc(N2CCN(C(=O)CCc3nnc4ccc(N5CCCC5)nn34)CC2)cc1 | -7.68
64 | O=C(Nc1ccccc1)N1CCCc2ccccc21 | -79.2
65 | O=C(CNc1ccc2ccccc2c1)N/N=C/c1ccncc1 | -8.31
66 | Cc1sc(NC(=O)c2ccccc2F)c(CN2CCCCC2C)c1C (stereo not shown) | -7.58
67 | CCCc1cc(=O)oc2cc(OCC(=O)N3CCN(Cc4ccc5c(c4)OCO5)CC3)ccc12 | -57
